Only some compounds are listed: those with a hit (about 6.3% of all), similar ones and a draw of the others.
MPTP block = permeability transition pore inhibition; 360,000 compounds, 1.4% hits; AID 602449; isolated mouse mitochondria, Ca2+ swelling absorbance, 30 min; inhibition, % at 10 µM;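 active = inhibition of 50% or more, scaled per plate between neutral and stimulator controls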
Mdm2 MdmX PPI = disrupts the human Mdm2-MdmX interaction. 330,000 compounds, 3% hits. AID 485346. inhibition, % at 8 µM. SaOS-2 split-luciferase Mdm2/MdmX complementation, luminescence. O15151+Q00987;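 active = inhibition of at least 50% at 8 µM in the primary screen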
Target sequence (O15151 whole entry, looked up): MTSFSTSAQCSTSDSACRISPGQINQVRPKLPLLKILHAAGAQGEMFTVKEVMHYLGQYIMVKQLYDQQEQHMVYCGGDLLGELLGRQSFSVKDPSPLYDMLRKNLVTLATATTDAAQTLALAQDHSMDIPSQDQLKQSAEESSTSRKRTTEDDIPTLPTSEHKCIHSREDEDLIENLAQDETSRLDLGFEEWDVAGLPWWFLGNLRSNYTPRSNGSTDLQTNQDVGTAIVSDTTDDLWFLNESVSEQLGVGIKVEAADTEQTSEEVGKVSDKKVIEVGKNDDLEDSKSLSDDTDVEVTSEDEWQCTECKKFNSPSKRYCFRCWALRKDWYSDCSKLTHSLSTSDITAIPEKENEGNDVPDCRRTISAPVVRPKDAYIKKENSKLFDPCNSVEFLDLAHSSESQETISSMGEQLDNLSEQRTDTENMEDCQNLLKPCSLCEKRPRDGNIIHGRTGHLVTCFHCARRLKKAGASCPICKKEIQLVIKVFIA
Target sequence (Q00987 whole entry, looked up): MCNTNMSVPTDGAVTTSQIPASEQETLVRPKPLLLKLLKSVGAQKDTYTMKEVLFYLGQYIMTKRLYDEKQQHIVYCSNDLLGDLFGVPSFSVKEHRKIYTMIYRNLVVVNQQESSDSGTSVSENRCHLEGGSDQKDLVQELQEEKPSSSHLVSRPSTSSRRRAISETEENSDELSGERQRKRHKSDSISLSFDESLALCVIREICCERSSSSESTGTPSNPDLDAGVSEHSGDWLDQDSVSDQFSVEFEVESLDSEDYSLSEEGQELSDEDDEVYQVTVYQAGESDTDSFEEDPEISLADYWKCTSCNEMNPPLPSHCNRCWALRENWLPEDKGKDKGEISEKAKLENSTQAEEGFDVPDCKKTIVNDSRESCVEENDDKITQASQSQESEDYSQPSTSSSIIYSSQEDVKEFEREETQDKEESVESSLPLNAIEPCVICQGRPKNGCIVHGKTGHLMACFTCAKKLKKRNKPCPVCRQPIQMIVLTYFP
tim23-1 inh = tim23-1 yeast growth inhibition; S. cerevisiae tim23-1 growth, BacTiter-Glo luminescence, 24 h; inhibition, % at 20 µM; 330,000 compounds, 1.3% hits;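 active = growth inhibition of the mutant yeast at or above 50%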;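 also: temperature-sensitive mutant grown at 25 °C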
TIM10 inh = growth inhibitors of TIM10 yeast strain; S. cerevisiae TIM10 strain growth, BacTiter-Glo luminescence, 24 h; inhibition, % at 10 µM; 330,000 compounds, 1.4% hits; AID 463195;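 active = inhibition of 40% or more at the single tested concentration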;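 also: wild-type TIM10 isogenic control strain grown at permissive 25 °C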
tim10-1 inh = growth inhibitors of tim10-1 mutant yeast; S. cerevisiae tim10-1 ts strain growth, BacTiter-Glo, 24 h; inhibition, % at 20 µM; 330,000 compounds, 2.2% hits; AID 463190;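 active = inhibition of at least 40%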;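 also: mutant grown at 25 °C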
Mdm2-MdmX conf = confirmation of human Mdm2/MdmX interaction inhibitors. shares compounds with Mdm2 MdmX PPI. Mdm2-MdmX binding, luminescent assay. inhibition, % at 8 µM. 10,000 compounds, 55% hits. AID 489028; in the data active = inhibition above about 40%
Full FLuc ctr = counter-screen for Mdm2/MdmX inhibitors: full-length luciferase | shares compounds with Mdm2 MdmX PPI | 6,200 compounds, 77% hits | AID 504607 | SaOS-2 full-length luciferase counterscreen, luminescence | inhibition, % at 8 µM;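 active = mean inhibition at 8 µM reaching about 37%, which flags the compound as non-specific, limit read from the data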;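 also: p53-null SaOS-2 cells with luciferase driven by a doxycycline-inducible promoter; compound on cells about two nights before reading with doxycycline added after day one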
Numbers stand for hits; n = inactive; x = no result shown; ! = not active in a repeat.

SMILES	MPTP block	Mdm2 MdmX PPI	tim23-1 inh	TIM10 inh	tim10-1 inh	Mdm2-MdmX conf	Full FLuc ctr
CNC(=O)c1ccc(-c2sc3nc(N4CCOCC4)c4c(c3c2N)CC(C)(C)OC4)o1	n	61	n	n	n	n	x
Cc1ccc(S(=O)(=O)N2C[C@@H](C)[C@]3(C2)[C@H](O)[C@H](OC(=O)Nc2cccs2)C[C@H]2C(=O)N(c4ccccc4)C(=O)[C@H]23)cc1	n	x	x	x	x	x	x
CN(C)CCNC(=O)c1ccc(COc2ccc(Cl)cc2Cl)cc1	n	62	n	n	n	n	x
Cc1cccc(N2CCN(C(=O)c3ccc(CS(=O)(=O)c4ccccc4C)o3)CC2C)c1 (centres undefined)	n	65	n	n	n	52	82
CCc1nnc(NC(=O)CSc2nc(-c3ccccc3)c(-c3ccccc3)o2)s1	n	55	n	n	n	42	92
CC(C)NC(=O)C1(C)CN(S(C)(=O)=O)CC(=O)N1C1CC1 (centres undefined)	n	x	x	x	x	x	x
CC(=O)/C(C#N)=C1\NC(=O)C(Cc2ccc(C)c(C)c2)S1 (centres undefined)	n	84	n	n	n	91	n
COc1ccc(C(O)c2ncc(-c3cccc(OCc4ccccc4)c3)[nH]2)cc1F (centres undefined)	n	x	x	x	x	x	x
C=CC[C@@H](CC(=O)N[C@H](CO)Cc1ccccc1)C(=O)N[C@H](COC(=O)[C@@H](CC=C)Cc1ccc(F)cc1)Cc1c[nH]c2ccccc12	n	81	n	n	n	49	37
Cc1cc(C)nc(N2C(=O)CC(C(=O)O)NC2=NCCc2c[nH]c3ccccc23)n1 (centres undefined)	n	n	n	n	n	x	x
CC(C)(C)c1ccc(CN2C3=NCCCN3c3ccccc32)cc1	n	69	n	n	n	n	61
Cc1nn(-c2ccccc2)c2c1C(c1ccc(O)c(O)c1)N1C(=N2)C(Nc2ccccc2)=Nc2ccccc21 (centres undefined)	n	83	n	n	n	45	40
Cc1noc(C)c1COc1cccc(C(=O)OCC(=O)N2CC(=O)Nc3ccccc32)c1	n	50	n	n	n	67	59
CN1CCN(C(=O)c2cnn3c(C(F)(F)F)cc(-c4cccs4)nc23)CC1	n	n	n	n	n	x	x
CSc1ccc(C(=S)N2CCN(C)CC2)cc1	n	n	n	n	n	x	x
CCc1ccc2c(c1)NC(=O)C2(C)Cc1ccc(F)cc1 (centres undefined)	n	x	x	x	x	x	x
COc1ccccc1CNC(=O)OCc1nccnc1C(=O)Nc1ccc(Br)cn1	n	55	n	n	n	n	x
O=C(Nc1cccc2ccccc12)c1ccco1	n	x	x	x	x	x	x
CC1(C)C[C@H](O)[C@]2(CO)[C@H](O)C[C@]3(C)C(=CCC4[C@@]5(C)CC[C@H](O)C(C)(C)C5CC[C@]43C)[C@@H]2C1 (some centres undefined)	n	100	n	n	n	n	x
O=C(Nc1cc(Cl)ccc1-n1cncn1)c1ccc([N+](=O)[O-])s1	n	58	n	n	n	n	x
COc1ccc(/C=N\NC(=O)c2ccccc2F)cc1COc1ccc(F)cc1F	n	58	n	n	n	76	66
C[C@@H]1CN([C@@H](C)CO)S(=O)(=O)c2ccc(Br)cc2O[C@@H]1CN(C)Cc1cccnc1	n	x	x	x	x	x	x
CNC(=O)c1ccc(NC(=O)C2CCN(c3ncnc4sc(C)c(C)c34)CC2)cc1	n	62	n	n	n	60	58
Cc1[nH]n(C2=NCCS2)c(=O)c1N=Nc1ccccc1	n	n	n	n	n	x	x
COC(=O)C(C(=O)OC)c1ncccc1NS(=O)(=O)c1ccc(C)cc1	n	x	x	x	x	x	x
SMILES	MPTP block	Mdm2 MdmX PPI	tim23-1 inh	TIM10 inh	tim10-1 inh	Mdm2-MdmX conf	Full FLuc ctr
COC(=O)C1=C(C)N(Cc2ccccc2)C(=NCc2cc(OC)c(OC)c(OC)c2)N[C@H]1c1ccc(Br)cc1	n	69	n	n	n	n	x
CSc1c(CC(=O)Nc2ccccc2)n(Cc2ccccc2)c2ccccc12	n	60	n	n	n	n	x
CN(C)CCCN(C(=O)c1ccc(S(=O)(=O)N2CCCCCC2)cc1)c1nc2cc3c(cc2s1)OCO3	n	x	x	x	x	x	x
CCOC(=O)c1ccc(NC(=O)C2COc3ccccc3O2)cc1 (centres undefined)	n	n	n	n	n	x	x
COc1ccc(/C=C/C(=O)Nc2ccc(OC)nc2)cc1	n	n	n	n	n	x	x
Cn1cc(C(=O)c2ccc(Cl)cc2Cl)cc1C(=O)N/N=C(\N)COc1ccc(Cl)cc1	n	64	n	n	n	40	43
COc1ccc(-n2cc(CNCCc3nc(C)cc(C)n3)c(-c3ccccc3Cl)n2)cc1	n	n	n	n	n	x	x
Cc1noc(C)c1-c1ccc(C(=O)Nc2ccccc2)c2occc12	n	x	x	x	x	x	x
CC1=C(C(=O)N2CCCCCC2)CC(CC(=O)NC2CCCCC2)C(=O)N1Cc1ccc(F)cc1 (centres undefined)	n	x	x	x	x	x	x
COC(=O)c1ccc(NC(=O)CNC(=O)c2sc3ccccc3c2Cl)cc1	n	94	n	n	n	49	93
CC(C)(C)N1C(=O)Cc2c1nc(N)c1c(N)nc(N3CCCCC3CO)c(C#N)c21 (centres undefined)	n	68	n	n	n	n	x
N=c1ccn2c(n1)O[C@H]1[C@@H](CO)[C@H](O)O[C@H]12	n	69	n	n	n	61	43
CCNC1=C(Cl)C(=O)c2ccccc2C1=O	n	n	n	n	n	x	x
CCN(c1cccc(C)c1)S(=O)(=O)c1ccc(-c2cc(C)no2)s1	n	53	n	n	n	53	69
CC1=Nc2cc(C(=O)NCCN3CCOCC3)ccc2Sc2c(C)ccc(C)c21	n	64	n	n	n	52	47
O=C(Nc1ccc(-c2csc(Nc3ccc(Cl)cc3)n2)cc1)c1cc([N+](=O)[O-])cc(C(F)(F)F)c1	n	71	n	n	n	n	x
CC(=O)Oc1ccc(-c2ccc(C(=O)Nc3cccc(S(=O)(=O)N4CCOCC4)c3)cc2)cc1	n	66	n	n	n	44	89
CC1CC(=O)c2c(cc3c(-c4c(O)cc(O)c5c(O)c6c(cc45)OC(C)CC6=O)c(O)cc(O)c3c2O)O1 (centres undefined)	n	100	n	n	n	93	n
O=C(Nc1ccc(S(=O)(=O)N2CCCCC2)cc1)c1ccccc1F	n	n	n	n	n	x	x
O=C(NCc1cccc(C(F)(F)F)c1)c1ccc2sc([C@H]3C[C@H](O)[C@@H](CO)O3)nc2c1	n	x	x	x	x	x	x
O=C(CSc1nc2ccc(Cl)cc2[nH]1)c1ccc2c(c1)OCO2	n	n	n	n	n	x	x
CC1(C(=O)NCc2cccs2)CCN1C(=O)Cc1cccc2ccccc12 (centres undefined)	n	x	x	x	x	x	x
COc1ccc(-c2cc(-c3ccccc3)nc(SCC(=O)Nc3nccs3)c2C#N)cc1	n	75	n	n	n	n	x
Cc1nn(-c2ccccc2)c(C)c1/C=N/NC(=O)c1cc(-c2ccc(Cl)s2)[nH]n1	n	56	n	n	n	59	49
CCN1CCN(c2nc3sc4c(c3c3ncnn23)CC(C)CC4)CC1 (centres undefined)	n	n	n	n	n	x	x
CCOc1cc2[nH]c(=S)n(CCc3ccc(OC)c(OC)c3)c(=O)c2cc1OCC	n	83	n	n	n	n	x
O=C(/C=C/[C@H]1O[C@@H](n2ccc(=O)[nH]c2=O)[C@H](O)[C@@H]1O)NCc1ccccc1	n	x	x	x	x	x	x

Assay outcomes as filed in PubChem BioAssay.
